One test is described as follows: polyglutamine aggregate formation blockers (AID 1604). The conditions noted are these: polyglutamine-induced protein aggregation inhibition assay; stronger effect = higher value; tested at 2.5 µM.
With `O=c1c(-c2ccc(O)cc2)coc2cc(O)ccc12`, the inhibition of aggregation was 27.9%.

Turning to `N#Cc1ccc2c(c1)N(CCCN1CCC(O)CC1)c1ccccc1S2`, the inhibition of aggregation is 41.2%.

On to `CON`, for which the inhibition of aggregation is -9.7%.

With `CC(C)=CCc1c2c(c3occ(-c4ccc(O)c(O)c4)c(=O)c3c1O)C=CC(C)(C)O2`, the inhibition of aggregation stood at 45.6%.

Take `C=NC(C(=O)NC1C(=O)N2C1SC(C)(C)C2C(=O)O)c1ccccc1` (stereo not given): the inhibition of aggregation is 82%.

As to `O=C1C=CC(=C(c2ccc(O)cc2)c2ccc(O)cc2)C=C1`, the inhibition of aggregation is 83.1%.

As for `NC1=NCCN1CC(=O)O`, the inhibition of aggregation amounted to 80.3%.

For `CC(=O)c1c(O)c(C)c(O)c2c1OC1=CC(=O)C(C(C)=O)C(=O)C12C` (stereo not given), the inhibition of aggregation is -17%.

With `CC(=O)N[C@@H]1[C@@H](O)[C@H](O)[C@@H](CO)O[C@H]1O`, the inhibition of aggregation turned out to be 91.6%.

With `NC(Cn1ccc(=O)c(O)c1)C(=O)O` (stereo not given), the inhibition of aggregation was found to be 7.48%.

For the compound `C[C@]12CCC3c4ccc(OS(=O)(=O)O)cc4CCC3C1CC[C@H]2O` (stereo not given in full), the inhibition of aggregation worked out at 68.5%.

`CCN1CCCC1CNC(=O)c1cc(S(N)(=O)=O)ccc1OC` (stereo not given): the inhibition of aggregation is 59.1%.

For the compound `NC1(C(=O)O)CCCC1`, the inhibition of aggregation stood at 81.6%.

`O=C1c2ccc(O)c(O)c2C(=O)c2c(O)ccc(O)c21`: the inhibition of aggregation stood at 38.2%.

For `O=C(O)c1cc(=O)c2cccc(O)c2[nH]1`, the inhibition of aggregation worked out at 57.7%.

On to `COc1cc(OC)c2ccc(=O)oc2c1`, for which the inhibition of aggregation amounted to 96.2%.

Regarding `COc1cc(C)c2c(=O)cc(-c3ccccc3)oc2c1`, the inhibition of aggregation is 86.2%.

Turning to `O=C(O)c1cc([N+](=O)[O-])ccc1NCCCc1ccccc1`, the inhibition of aggregation came to 4.16%.

For `NC(=O)c1cccc(N)c1`, the inhibition of aggregation came out at 86.1%.

As to `COc1c(OC)c2occc2c2oc(=O)ccc12`, the inhibition of aggregation was found to be 42.9%.

Another test can be described thus: glutamate transport activators, MN-1 cells, MN-1 cell line (AID 1612).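 Further: tested at 1 µM final; 0% = mean of DMSO vehicle wells on each plate; positive means more glutamate uptake than control and negative means less.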 The conditions noted are these: MN-1 motor neuron cells, stronger effect = higher value.
With `O=c1c(-c2ccc(O)cc2)coc2cc(O)ccc12`, the glutamate uptake change turned out to be 12%.

As to `N#Cc1ccc2c(c1)N(CCCN1CCC(O)CC1)c1ccccc1S2`, the glutamate uptake change turned out to be 8.34%.

As for `CON`, the glutamate uptake change amounted to 19.3%.

For `CC(C)=CCc1c2c(c3occ(-c4ccc(O)c(O)c4)c(=O)c3c1O)C=CC(C)(C)O2`, the glutamate uptake change is 0.58%.

In the case of `C=NC(C(=O)NC1C(=O)N2C1SC(C)(C)C2C(=O)O)c1ccccc1` (stereo not given), the glutamate uptake change stood at 4.77%.

Turning to `O=C1C=CC(=C(c2ccc(O)cc2)c2ccc(O)cc2)C=C1`, the glutamate uptake change was -0.24%.

Consider `NC1=NCCN1CC(=O)O`, for which the glutamate uptake change is 12.9%.

In the case of `CC(=O)c1c(O)c(C)c(O)c2c1OC1=CC(=O)C(C(C)=O)C(=O)C12C` (stereo not given), the glutamate uptake change is -5.26%.

As to `CC(=O)N[C@@H]1[C@@H](O)[C@H](O)[C@@H](CO)O[C@H]1O`, the glutamate uptake change is -1.05%.

`NC(Cn1ccc(=O)c(O)c1)C(=O)O` (stereo not given): the glutamate uptake change stood at 15.6%.

Consider `C[C@]12CCC3c4ccc(OS(=O)(=O)O)cc4CCC3C1CC[C@H]2O` (stereo not given in full), for which the glutamate uptake change was -12.2%.

On to `CCN1CCCC1CNC(=O)c1cc(S(N)(=O)=O)ccc1OC` (stereo not given), for which the glutamate uptake change is -6.59%.

For `NC1(C(=O)O)CCCC1`, the glutamate uptake change amounted to 2.91%.

Regarding `O=C1c2ccc(O)c(O)c2C(=O)c2c(O)ccc(O)c21`, the glutamate uptake change was found to be 32%.

For the compound `O=C(O)c1cc(=O)c2cccc(O)c2[nH]1`, the glutamate uptake change worked out at 9.13%.

As to `COc1cc(OC)c2ccc(=O)oc2c1`, the glutamate uptake change was -7.62%.

For the compound `COc1cc(C)c2c(=O)cc(-c3ccccc3)oc2c1`, the glutamate uptake change was -16.6%.

Turning to `O=C(O)c1cc([N+](=O)[O-])ccc1NCCCc1ccccc1`, the glutamate uptake change turned out to be 5.28%.

As for `NC(=O)c1cccc(N)c1`, the glutamate uptake change was 20.1%.

Consider `COc1c(OC)c2occc2c2oc(=O)ccc12`, for which the glutamate uptake change was -3.15%.

Source of the values: PubChem BioAssay.
